The results in this text go back to the supplement of paper PMC12645437, “Orthogonal IMiD-Degron Pairs Induce Selective Protein Degradation in Cells” (ACS Chemical Biology, 2025).

In all, about 8,300 sequences were measured (“log2 fold change of degron read counts, EGFP-low vs EGFP+ sorted cells (limma voom), compound-induced degradation”: median about -1.1, highest 2% from about 3.2 on). The sample as a whole holds a higher share of the highest values than the screen did.

The test concerns the target T1, CRBN, Q96SW2.
T1 chain: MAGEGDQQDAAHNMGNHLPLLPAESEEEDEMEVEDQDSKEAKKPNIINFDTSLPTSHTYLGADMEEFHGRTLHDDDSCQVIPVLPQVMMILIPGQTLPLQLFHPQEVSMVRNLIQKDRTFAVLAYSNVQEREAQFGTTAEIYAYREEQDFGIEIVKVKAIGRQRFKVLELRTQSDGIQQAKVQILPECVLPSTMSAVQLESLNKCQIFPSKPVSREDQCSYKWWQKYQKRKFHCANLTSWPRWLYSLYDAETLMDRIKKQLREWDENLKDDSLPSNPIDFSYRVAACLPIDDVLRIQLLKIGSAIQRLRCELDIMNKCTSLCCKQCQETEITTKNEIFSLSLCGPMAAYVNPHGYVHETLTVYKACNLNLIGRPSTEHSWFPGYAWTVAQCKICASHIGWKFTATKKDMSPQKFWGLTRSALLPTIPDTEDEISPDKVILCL
Put plainly: log2 fold change of degron read counts, EGFP-low vs EGFP+ sorted cells (limma voom), compound-induced degradation; higher = more compound-induced degradation of the degron-EGFP fusion; degrons are variants of IKZF1/3 zinc finger 2; compound dose not given here. Conditions: Jurkat, 18 h.

[1] abbreviates: compound: compound 19 (5-tert-butyl-thalidomide).
[2] abbreviates: compound: compound 22 (5-morpholino-thalidomide).
Where [3] appears, read: compound: compound 33 (diphenyl IMiD analogue).
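Note: pooled lentiviral library of zinc finger degron-EGFP fusions in mCherry-positive Jurkat cells, FACS-sorted after compound exposure, with degron abundance counted by next-generation sequencing.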

With FDCPICGAAFTQKGNLLRHIKL [46F_47D_49P_50I_52G_53A_54A_55F_67L_, Q9UKT9], the “log2 fold change of degron read counts” value is, setting by setting: under setting [1], 2.39; under setting [2], 0.645; under setting [3], 1.79; (compound: thalidomide) 2.2.

For the sequence FLCPICGAAFTQKGNLLRHIKL [46F_47L_49P_50I_52G_53A_54A_55F_67L_, Q9UKT9], the “log2 fold change of degron read counts” value is, setting by setting: under setting [1], 1.31; under setting [2], 0.494; under setting [3], 1.82; (compound: thalidomide) 1.59.

With FACPICGAAFTQKGNLLRHIKL [46F_47A_49P_50I_52G_53A_54A_55F_67L_, Q9UKT9], the “log2 fold change of degron read counts” value is 3.73 under setting [1], 2.93 under setting [2], 1.69 under setting [3] and 1.69 (compound: thalidomide).

Consider FMCPICGAAFTQKGNLLRHIKL [46F_47M_49P_50I_52G_53A_54A_55F_67L_, Q9UKT9], for which the “log2 fold change of degron read counts” value reads like this: under setting [1], 2.31; under setting [2], 2.47; under setting [3], 2.94; (compound: thalidomide) 2.32.

Turning to FCCPICGAAFTQKGNLLRHIKL [46F_47C_49P_50I_52G_53A_54A_55F_67L_, Q9UKT9], the “log2 fold change of degron read counts” value reads like this: under setting [1], 3.34; under setting [2], 2.84; under setting [3], 2.48; (compound: thalidomide) 2.21.

Turning to FTCPICGAAFTQKGNLLRHIKL [46F_47T_49P_50I_52G_53A_54A_55F_67L_, Q9UKT9], the “log2 fold change of degron read counts” value is 2.48 under setting [1], 2.97 under setting [2], 2.48 under setting [3] and 2.67 (compound: thalidomide).

As to FICNVCGAIFTQKGNLLRHIKL [46F_47I_49N_50V_52G_53A_54I_55F_67L_, Q9UKT9], the “log2 fold change of degron read counts” value under setting [1] is -2.95, the “log2 fold change of degron read counts” value under setting [2] is -2.03, the “log2 fold change of degron read counts” value under setting [3] was found to be 0.29 and the “log2 fold change of degron read counts” value (compound: thalidomide) was -1.36.

FVCNQCGRVFTQKGNLLRHIKL [46F_47V_49N_50Q_52G_53R_54V_55F_67L_, Q9UKT9]: the “log2 fold change of degron read counts” value was -2.6 under setting [1], -2.87 under setting [2], -2.56 under setting [3] and -2.9 (compound: thalidomide).

Consider FLCDVCGAGFTQKGNLLRHIKL [46F_47L_49D_50V_52G_53A_54G_55F_67L_, Q9UKT9], for which the “log2 fold change of degron read counts” value is, setting by setting: under setting [1], -0.0363; under setting [2], -1.56; under setting [3], -0.558; (compound: thalidomide) -1.42.

As to FMCDICGAQFTQKGNLLRHIKL [46F_47M_49D_50I_52G_53A_54Q_55F_67L_, Q9UKT9], the “log2 fold change of degron read counts” value is -1.1 under setting [1], -0.152 under setting [2], 2.21 under setting [3] and -0.153 (compound: thalidomide).

Consider FNCNQCGRFFTQKGNLLRHIKL [46F_47N_49N_50Q_52G_53R_54F_55F_67L_, Q9UKT9], for which the “log2 fold change of degron read counts” value was -1.77 under setting [1], -2.76 under setting [2], -1.9 under setting [3] and -1.6 (compound: thalidomide).

As to FRCPICGHIFTQKGNLLRHIKL [46F_47R_49P_50I_52G_53H_54I_55F_67L_, Q9UKT9], the “log2 fold change of degron read counts” value is -2.22 under setting [1], -2.81 under setting [2], -1.62 under setting [3] and -1.42 (compound: thalidomide).

As to FLCEICGHQFTQKGNLLRHIKL [46F_47L_49E_50I_52G_53H_54Q_55F_67L_, Q9UKT9], the “log2 fold change of degron read counts” value under setting [1] is -3.24, the “log2 fold change of degron read counts” value under setting [2] is -3.62, the “log2 fold change of degron read counts” value under setting [3] was -3.53 and the “log2 fold change of degron read counts” value (compound: thalidomide) is -2.18.

As to LKCPICGFDCTQKGNLLRHIKL [46L_47K_49P_50I_52G_53F_54D_55C_67L_, Q9UKT9], the “log2 fold change of degron read counts” value is -1.99 under setting [1], -1.82 under setting [2], -1.08 under setting [3] and -0.789 (compound: thalidomide).

Consider FGCEICGHGFTQKGNLLRHIKL [46F_47G_49E_50I_52G_53H_54G_55F_67L_, Q9UKT9], for which the “log2 fold change of degron read counts” value was -2.33 under setting [1], -2.62 under setting [2], -2.89 under setting [3] and -2.42 (compound: thalidomide).

For the sequence FLCPICGRFFTQKGNLLRHIKL [46F_47L_49P_50I_52G_53R_54F_55F_67L_, Q9UKT9], the “log2 fold change of degron read counts” value under setting [1] is -1.24, the “log2 fold change of degron read counts” value under setting [2] was -1.32, the “log2 fold change of degron read counts” value under setting [3] was determined as 0.143 and the “log2 fold change of degron read counts” value (compound: thalidomide) came to 0.16.

Take FICPICGASFTQKGNLLRHIKL [46F_47I_49P_50I_52G_53A_54S_55F_67L_, Q9UKT9]: the “log2 fold change of degron read counts” value is -0.0282 under setting [1], 2.87 under setting [2], 1.99 under setting [3] and 2.6 (compound: thalidomide).

As for FSCPICGASFTQKGNLLRHIKL [46F_47S_49P_50I_52G_53A_54S_55F_67L_, Q9UKT9], the “log2 fold change of degron read counts” value came to 3.35 under setting [1], 2.78 under setting [2], 2.17 under setting [3] and 2.01 (compound: thalidomide).

For FCCNICGASFTQKGNLLRHIKL [46F_47C_49N_50I_52G_53A_54S_55F_67L_, Q9UKT9], the “log2 fold change of degron read counts” value runs as follows: under setting [1], 1.56; under setting [2], 1.91; under setting [3], 1.76; (compound: thalidomide) 1.41.

As for FCCPICGASFTQKGNLLRHIKL [46F_47C_49P_50I_52G_53A_54S_55F_67L_, Q9UKT9], the “log2 fold change of degron read counts” value came out at 3.32 under setting [1], 2.71 under setting [2], 2.44 under setting [3] and 2.37 (compound: thalidomide).

On to FVCPICGASFTQKGNLLRHIKL [46F_47V_49P_50I_52G_53A_54S_55F_67L_, Q9UKT9], for which the “log2 fold change of degron read counts” value is 0.995 under setting [1], 2.78 under setting [2], 2.19 under setting [3] and 3.08 (compound: thalidomide).

As to FMCPICGASFTQKGNLLRHIKL [46F_47M_49P_50I_52G_53A_54S_55F_67L_, Q9UKT9], the “log2 fold change of degron read counts” value under setting [1] was 1.54, the “log2 fold change of degron read counts” value under setting [2] is 2.45, the “log2 fold change of degron read counts” value under setting [3] is 2.91 and the “log2 fold change of degron read counts” value (compound: thalidomide) turned out to be 2.41.

With FACPICGASFTQKGNLLRHIKL [46F_47A_49P_50I_52G_53A_54S_55F_67L_, Q9UKT9], the “log2 fold change of degron read counts” value is 3.73 under setting [1], 2.44 under setting [2], 1.48 under setting [3] and 1.61 (compound: thalidomide).

With FECNICGASFTQKGNLLRHIKL [46F_47E_49N_50I_52G_53A_54S_55F_67L_, Q9UKT9], the “log2 fold change of degron read counts” value reads like this: under setting [1], -0.173; under setting [2], -1.42; under setting [3], 0.849; (compound: thalidomide) 1.86.

Take FRCPICGASFTQKGNLLRHIKL [46F_47R_49P_50I_52G_53A_54S_55F_67L_, Q9UKT9]: the “log2 fold change of degron read counts” value is, setting by setting: under setting [1], 1.96; under setting [2], 1.71; under setting [3], 1.79; (compound: thalidomide) 1.78.

FECPICGASFTQKGNLLRHIKL [46F_47E_49P_50I_52G_53A_54S_55F_67L_, Q9UKT9]: the “log2 fold change of degron read counts” value is 2.15 under setting [1], -0.116 under setting [2], 2.38 under setting [3] and 3.32 (compound: thalidomide).

For FQCPICGRGFTQKGNLLRHIKL [46F_47Q_49P_50I_52G_53R_54G_55F_67L_, Q9UKT9], the “log2 fold change of degron read counts” value was -0.816 under setting [1], -0.908 under setting [2], -0.112 under setting [3] and 1.8 (compound: thalidomide).

Take FQCEICGAVFTQKGNLLRHIKL [46F_47Q_49E_50I_52G_53A_54V_55F_67L_, Q9UKT9]: the “log2 fold change of degron read counts” value is, setting by setting: under setting [1], 0.132; under setting [2], 2.71; under setting [3], 2.34; (compound: thalidomide) 3.22.
